The record followed here is ChEMBL document CHEMBL3988442, “University of Dundee, Small-Polar-MMV Screening Library” (2021).

The structures appear in SMILES notation. Screen size: about 69,000 compounds; about 1,000 (1.4%) showed an effect of 50% or more. The entries come from a sample that favours strong results as a whole.

The test system of this assay is Leishmania donovani. The assay is described as follows: Leishmania intramacrophage assay. The class given is functional, organism-based. On the set-up: scale not given: in the data most compounds retested in dose-response had high values.

On to `CCCn1nnnc1COC(=O)C1COc2ccc(Cl)cc2C1` (stereo not drawn), for which the “Percent Effect” value (30.3 µM, […]) is -4.057%. In the case of `O=C(NCC1(c2cccc(F)c2)CC1)N1CCC2(CCOC2)C1` (stereo not drawn), the “Percent Effect” value (30.3 µM, […]) is listed as -5.939%.

As for `CC1(C)OC(=O)N(CC(=O)N2CCC(c3ccccc3Cl)C2)C1=O` (stereo not drawn), the “Percent Effect” value (30.3 µM, […]) was 16.86%. For `CC(=O)N1CCC(Cc2cnc(C(=O)N3CCCC3)cn2)C1` (stereo not drawn), the “Percent Effect” value (30.3 µM, […]) is -5.476%. Take `CCOCc1ccccc1CNc1ccc2nncn2n1`: the “Percent Effect” value (30.3 µM, […]) is 18.04%. In the case of `CCn1ncc(Nc2[nH]cnc3nncc2-3)c1C`, the “Percent Effect” value (30.3 µM, […]) is reported as 61.85%. Take `CCn1ncc(CNc2[nH]cnc3nncc2-3)c1C`: under “30.3 µM, […]”, the “Percent Effect” value came out at 46.44%. For the compound `CCn1ncc(Nc2[nH]cnc3nc(C)nc2-3)c1C`, the “Percent Effect” value (30.3 µM, […]) is -7.482%.

Consider `N#Cc1c(F)cccc1N1CCCC(C(=O)Nc2nccs2)C1` (stereo not drawn), for which the “Percent Effect” value (30.3 µM, […]) came to 38.57%. Turning to `Cc1ccc(C(=O)NCc2ccc(N(C)C)cc2)cn1`, the “Percent Effect” value (30.3 µM, […]) stood at 1.485%. Same read-out and setting: with `CN(c1ccc(CNC(=O)c2ccc(O)nc2)cc1)C1CCCCC1` the figure was 57.37%; with `CN(c1ccc(CNC(=O)c2c[nH]c(=O)c(Cl)c2)cc1)C1CCCCC1`, 30.08%. Take `CNC(=O)c1cc(C)n(-c2ccccc2)n1`: the “Percent Effect” value (30.3 µM, […]) stood at 21.3%. Take `CC(=O)N(Cc1ncc(C)o1)C1CCN(Cc2ccncc2Cl)C1` (stereo not drawn): the “Percent Effect” value (30 µM, 30.03 µM) is on record as 31.13%. Still for that read-out and setting: with `Cc1cnc(CN(C)C2CCN(Cc3nc4ccccc4n3C)C2)o1` (stereo not drawn) the figure was 57.21%. With `Cc1cnc(CN(C)C2CCN(Cc3nc4ccccc4o3)C2)o1` (stereo not drawn), under “30 µM”, the “Percent Effect” value is reported as 8.725%. On to `CC(=O)N(Cc1ncc(C)o1)C1CCN(Cc2cccc(C#N)c2)C1` (stereo not drawn), for which the “Percent Effect” value (30 µM, 30.03 µM) was determined as 6.646%.

`Cc1nnc(CN(C)C2CCN(Cc3nc4ccccc4n3C)C2)o1` (stereo not drawn): the “Percent Effect” value (30 µM) is on record as 31.75%. Turning to `O=C(c1ccccc1O)N1CCn2c(nnc2C(F)(F)F)C1`, the “Percent Effect” value (30.3 µM, […]) is given as -5.557%. Same read-out and setting: with `CCN(CC)Cc1cc(=O)n2c(n1)CN(C(=O)c1ccc[nH]1)CCC2` the figure was 36.34%; with `c1ccc(-c2nnc3ccc(N4CCC5(CCOC5)C4)nn23)cc1` (stereo not drawn), -7.106%; with `CCN(CCCNC(=O)Nc1ccccc1C(C)C)S(C)(=O)=O`, 27.9%.

On to `CCC1CN(CC(=O)NCCN(CC)CC)c2ccccc2S1` (stereo not drawn), for which the “Percent Effect” value (30.3 µM, […]) is given as 24.72%. For `O=C(NCCN1CCOCC1)c1ccc(-n2ccc3ccccc32)s1`, the “Percent Effect” value (30 µM, 30.03 µM) came to 37.35%. `O=C(NCCCN1CCCC1=O)c1ccc(-n2ccc3ccccc32)s1`: the “Percent Effect” value (30.3 µM, […]) was 32.92%. `Cn1ccc2c(C(=O)NCCCN3CCCC3)cccc21`: for the setting “30.3 µM, […]”, the “Percent Effect” value stood at 16.97%. On to `O=C(NCCCN1CCOCC1)c1ccc(-n2ccc3ccccc32)s1`, for which, where the note is “30.3 µM, […]”, the “Percent Effect” value worked out at 90.86%. On to `CCN(CC)CCNC(=O)c1cnc(C(C)(C)C)s1`, for which the “Percent Effect” value (30 µM, 30.03 µM) was 10.1%. Consider `CCN(CC)CCNC(=O)c1ccc(-n2ccc3ccccc32)s1`, for which the “Percent Effect” value (30.3 µM, […]) amounted to 95.71%. Take `O=C(NCCCN1CCCCC1)c1ccc(-n2ccc3ccccc32)s1`: the “Percent Effect” value (30 µM, 30.03 µM) came to 94.7%. On to `CCOCCCC(=O)Nc1[nH]nc(-c2ccncc2)c1C`, for which the “Percent Effect” value (30.3 µM, […]) worked out at 25.28%.

On to `CC(C)(O)C1CCN(C(=O)Nc2nc(-c3ccccc3)ns2)CC1`, for which the “Percent Effect” value (30 µM, 30.03 µM) was 46.85%. On to `CC(C)(CO)CCCNC(=O)N1CCc2c(F)ccc(F)c2C1`, for which, for the setting “30.3 µM, […]”, the “Percent Effect” value is -32.7%.
